This note sets out measurements from PubChem BioAssay (NCATS).

Inconclusive results are not listed. Activity calls are given as the source filed them. Unless noted, calls come from the whole dose curve; as a rule, active = well fitted curve in the direction sought with a large enough effect; inconclusive = small, poorly fitted or top-dose-only effect, or another doubt; inactive = no such curve, though single readings can be large; an effect the other way counts as inactive or inconclusive.

A short description of assay [1]: qHTS assay for small molecule antagonists of peroxisome proliferator-activated receptor delta signaling (AID 588535).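 Note: cells co-treated with a PPAR-delta agonist as stimulator during compound exposure.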 The conditions noted are these: HEK293T PPARd-UAS-bla, beta-lactamase FRET ratio, 18 h; 460 nm channel. The method in brief:
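Inhibition of PPAR-delta response element-driven beta-lactamase expression is measured in HEK293T cells exposed to a compound titration series for 18 hrs at 37 C. Half-maximal inhibition comes from Hill equation fitting.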
A general note: qHTS replaces the single test concentration by a dilution series.

Assay [2] addresses Peroxisome proliferator-activated receptor gamma (Homo sapiens) (UniProt P37231). Kind of assay: qHTS assay for small molecule agonists of peroxisome proliferator-activated receptor gamma signaling (AID 588536; active = well fitted curve in the direction sought with a large enough effect in the signal ratio, with a control signal flat, not every such curve was filed as active; the % refers to the signal ratio;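 note: 0% = DMSO basal wells and 100% = rosiglitazone at 2 µM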). The conditions noted are these: HEK293 PPARg-UAS-bla, beta-lactamase ratio, 16 h, percent of rosiglitazone response, DMSO as zero; series mostly up to 76.7 µM. The method in brief:
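Using GeneBLAzer HEK293 cells, response was quantified by CCF4 fluorescence and normalized between basal DMSO (0%) and rosiglitazone 2 uM (100%); curves yielded half-maximal stimulation concentration and efficacy.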

Assay [3] shares this target. Briefly: qHTS assay for small molecule antagonists of peroxisome proliferator-activated receptor gamma signaling (AID 588537; active = well fitted inhibition curve with a large enough effect in the signal ratio, with a control signal flat, not every such curve was filed as active; the % refers to the signal ratio;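 note: reporter cells co-stimulated with 50 nM rosiglitazone agonist during compound treatment; % of control where 0% means no effect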). As to conditions: HEK293 PPARg-UAS-bla, beta-lactamase ratio, antagonist mode; series mostly up to 76.8 µM. The method in brief: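 Compounds are tested as concentration series for inhibition of rosiglitazone-driven (50 nM) reporter expression in GeneBLAzer PPAR-gamma-UAS-bla HEK293 cells. After 16 h at 37 C, CCF4 substrate is added for 2 h at room temperature and blue/green fluorescence is measured.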

Assay [4] has as its target Vitamin D3 receptor (Homo sapiens) (UniProt P11473). Kind of assay: qHTS assay for small molecule antagonists of vitamin D receptor signaling (AID 588541; calls by dose curve;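 note: receptor activated by calcitriol during compound treatment; % is set by controls: 0 for no effect and ±100 for the full control effect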). The conditions noted are these: HEK293T VDR-UAS-bla, beta-lactamase ratio, antagonist mode; series mostly up to 76.7 µM. The method in brief: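 VDR-UAS-bla HEK293T cells (2000/well, 2% charcoal-stripped FBS) were treated with titrated compounds plus 1-alpha,25-dihydroxyvitamin D3 (50 nM or 3 nM final) for 16 h at 37 C. CCF4 beta-lactamase fluorescence was read; Hill fits gave IC50.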

The target is the same in assay [5]. Briefly: qHTS assay for small molecule agonists of vitamin D receptor signaling (AID 588543; calls by dose curve;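 note: 0% = DMSO basal and 100% = reference agonist control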). The conditions noted are these: HEK293T VDR-UAS-bla, beta-lactamase ratio, 16 h; series mostly up to 76.8 µM. The method in brief: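 Reporter cells (HEK293T, VDR-UAS-bla) were seeded in medium with 2% charcoal-stripped serum and incubated 5 h, then compounds in concentration series were added for 16 h at 37 °C. Stimulation was scaled between DMSO basal and 50 nM 1α,25-dihydroxyvitamin D3.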

Assay [6] deals with Thyroid hormone receptor beta (Homo sapiens) (UniProt P10828). Briefly: qHTS assay for small molecule agonists of thyroid hormone receptor beta signaling (AID 588545; calls by dose curve). The conditions noted are these: TR-UAS-bla GripTite HEK 293, beta-lactamase ratio, agonist mode, 18 h; series mostly up to 76.7 µM. The method in brief:
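HEK 293 TR-UAS-bla; agonist mode; 18 hrs, 37 C; CCF4, ex 405/em 460 and 530 nm; norm. T3 10 nM = 100%, DMSO = 0%; Hill fit → EC50, efficacy.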

Assay [7] is described as follows: qHTS assay for small molecule antagonists of retinoid X receptor alpha signaling (AID 588546; active = well fitted inhibition curve with a large enough effect in the signal ratio, with a control signal flat, not every such curve was filed as active; the % refers to the signal ratio;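 note: cells stimulated with 9-cis-retinoic acid as agonist; % is set by controls: 0 for no effect and ±100 for the full control effect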). The conditions noted are these: HEK293T RXRa-UAS-bla, beta-lactamase ratio, antagonist mode; measured here: W530 green channel, cytotoxicity proxy. The method in brief:
(§1)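 Beta-lactamase reporter inhibition, read as CCF4 fluorescence ratio (ex 405, em 460/530 nm) after 2 h at RT. HEK293T UAS-bla cells, 2500/well, were stimulated with 9-cis-RA at 500 or 100 nM final alongside test compound for 18 h at 37 C.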

For assay [8], the target named is Retinoic acid receptor RXR-alpha (Homo sapiens) (UniProt P19793). The description is as above. The conditions noted are these: HEK293T RXRa-UAS-bla, beta-lactamase ratio, antagonist mode. The method in brief:
as §1

Assay [9] is described as follows: qHTS assay for small molecule activators of the p53 signaling pathway (AID 651743; active = well fitted activation curve with a large enough effect in the signal ratio, not every such curve was filed as active; the % refers to the signal ratio; note: % of control where 0% means no effect). As to conditions: HCT-116 p53RE-bla, beta-lactamase FRET ratio, 16 h; activation: stronger effect = higher value. The method in brief: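 Agonist-mode quantitative HTS in HCT-116 cells carrying a p53-response-element beta-lactamase reporter; 16 h compound treatment at 37 C, then FRET substrate loading for 2 h at room temperature and fluorescence read.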

The nature of assay [10]: qHTS assay for small molecule activators of the nuclear factor-kappa B (NF-kB) signaling pathway (AID 651749; active = well fitted activation curve with a large enough effect in the signal ratio; the % refers to the signal ratio; note: % of control where 0% means no effect). As to conditions: NF-kB-bla ME-180 cells, beta-lactamase FRET ratio, 16 h; activation: stronger effect = higher value. The method in brief:
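Human ME-180 cervical cells with an NF-kB-bla construct; compounds added via 23 nL pin transfer, DMSO as vehicle; incubation 16 hr. Reporter activity measured by FRET disruption.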

Assay [11] is described as follows: qHTS assay for environmental chemicals that activate the Aryl hydrocarbon Receptor (AhR) signaling pathway (AID 651777). Note: % of control where 0% means no effect; nearly all actives have a fitted effect of over 15% in size. The conditions noted are these: 1A2-DRE human hepatoma cells, luciferase, 24 h; activation: stronger effect = higher value. The method in brief: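 Quantitative HTS in stably transfected human liver-derived cells whose luciferase gene sits downstream of the CYP1A2 promoter and dioxin response element. After 24 hr exposure at 37 C, One-Glo luminescence was measured.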

A short description of assay [12]: qHTS assay for small molecule agonists of the antioxidant response element (ARE) signaling pathway measured by Nrf2-dependant transcriptional activity (AID 720636; active = well fitted curve in the direction sought with a large enough effect in the repeat runs; an effect the other way counts as inactive or inconclusive; note: % of control where 0% means no effect). As to conditions: ARE-luc HepG2, Nrf2 luciferase reporter, 16 h; series mostly up to 92.4 µM. The method in brief:
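Quantitative HTS format in HepG2 cells stably expressing an ARE-luciferase reporter; 16 hr compound treatment at 37 C, luciferase signal detected with ONE-Glo.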

The nature of assay [13]: qHTS assay for small molecule agonists of the antioxidant response element (ARE) signaling pathway measured by Nrf2-dependant transcriptional activity - cell viability counter screen (AID 720653; active = well fitted curve in the direction sought with a large enough effect in the repeat runs; an effect the other way counts as inactive or inconclusive; note: % is set by controls: 0 for no effect and ±100 for the full control effect). As to conditions: ARE-bla HepG2 viability, CellTiter-Glo ATP luminescence, 16 h; max response: stronger effect = lower value. The method in brief: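 ARE-bla HepG2 cells (2,000/well) rested 5 hrs at 37C/5% CO2, then exposed to compounds in DMSO for 16 hrs. Viability was read in the same wells as intracellular ATP by luminescence, 30 min at room temperature after reagent addition.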

A short description of assay [14]: qHTS assay for cell viability of HEK293 cells (AID 743288). Note: % is set by controls: 0 for no effect and ±100 for the full control effect; nearly all actives have a fitted effect of over 50% in size. The conditions noted are these: ATP luminescence (CellTiter-Glo), 18 h; max response: stronger effect = lower value. The method in brief:
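Viable-cell counts were inferred from luciferase-based ATP content in HEK293 cells seeded at 2,000/well, pre-incubated ≥5 h, then dosed with DMSO-solubilised compounds for 18 h at 37 C.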

Assay [15] is described as follows: qHTS assay for cell viability of the p53RE-bla HCT-116 cell line (AID 743292). Note: % is set by controls: 0 for no effect and ±100 for the full control effect; nearly all actives have a fitted effect of over 55% in size. As to conditions: p53RE-bla HCT-116 viability, ATP luminescence, 16 h; series mostly up to 95 µM. The method in brief: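 Viability of compound-treated p53RE-bla HCT-116 cells is taken from ATP-dependent luciferase luminescence. Treatment lasts 16 h at 37 C after a 5 h settling period; detection follows 30 min at room temperature.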

Assay [16] has as its target Nuclear receptor subfamily 1 group I member 2 (Rattus norvegicus) (UniProt Q9R1A7). Briefly: qHTS assay for small molecule activators of the rat pregnane X receptor (rPXR) signaling pathway (AID 651751; call rule not given here; note: 0% is about no effect). The conditions noted are these: rPXR reporter cells, luciferase (One-Glo), 24 h.
A short description of assay [17]: qHTS assay for small molecule activators of the human pregnane X receptor (PXR) signaling pathway (AID 720659; call rule not given here; note: 0% is about no effect). As to conditions: DPX-2 HepG2 CYP3A4-luciferase, 24 h; series mostly up to 92.3 µM.
The target in assay [18] is Peroxisome proliferator-activated receptor alpha (Homo sapiens) (UniProt Q07869). Kind of assay: qHTS assay for small molecule agonists of the peroxisome proliferator-activated receptor alpha (PPARalpha) signaling pathway (AID 651778). Note: % of control where 0% means no effect. The conditions noted are these: PathHunter PPARalpha complementation, chemiluminescence, 6 h; max response: stronger effect = higher value. The method in brief:
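Cells plated at 2,000/well and held overnight at 37 C, 5% CO2, then compound added by pin tool for 6 hr; after PathHunter detection reagent and 60 min at room temperature, chemiluminescence from enzyme complementation was read.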

The nature of assay [19]: qHTS assay for small molecule agonists of retinoid X receptor alpha signaling (AID 588544; calls by dose curve;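 for activation: 0% = DMSO basal wells and 100% = reference agonist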). The conditions noted are these: HEK293T RXRa-UAS-bla, beta-lactamase reporter, 18 h; 530 nm emission.
The target of assay [20] is Retinoic acid receptor RXR-alpha (Homo sapiens) (UniProt P19793). Described as above. The conditions noted are these: HEK293T RXRa-UAS-bla, beta-lactamase reporter, 18 h; series mostly up to 76.7 µM.
Sequence of Retinoic acid receptor RXR-alpha (Homo sapiens) (P19793 whole entry, looked up): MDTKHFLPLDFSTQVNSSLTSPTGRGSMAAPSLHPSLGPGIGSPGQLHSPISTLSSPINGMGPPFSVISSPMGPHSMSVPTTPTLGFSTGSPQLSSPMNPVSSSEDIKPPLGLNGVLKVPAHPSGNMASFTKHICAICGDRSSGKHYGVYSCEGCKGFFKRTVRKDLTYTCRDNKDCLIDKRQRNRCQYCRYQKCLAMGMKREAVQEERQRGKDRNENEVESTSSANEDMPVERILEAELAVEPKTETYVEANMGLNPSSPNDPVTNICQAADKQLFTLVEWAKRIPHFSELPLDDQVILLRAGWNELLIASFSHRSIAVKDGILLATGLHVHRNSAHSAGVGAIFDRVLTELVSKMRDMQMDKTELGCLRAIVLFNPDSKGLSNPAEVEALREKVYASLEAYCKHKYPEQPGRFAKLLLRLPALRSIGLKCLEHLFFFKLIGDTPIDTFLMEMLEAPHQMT

Sequence of Nuclear receptor subfamily 1 group I member 2 (Rattus norvegicus) (Q9R1A7 whole entry, looked up): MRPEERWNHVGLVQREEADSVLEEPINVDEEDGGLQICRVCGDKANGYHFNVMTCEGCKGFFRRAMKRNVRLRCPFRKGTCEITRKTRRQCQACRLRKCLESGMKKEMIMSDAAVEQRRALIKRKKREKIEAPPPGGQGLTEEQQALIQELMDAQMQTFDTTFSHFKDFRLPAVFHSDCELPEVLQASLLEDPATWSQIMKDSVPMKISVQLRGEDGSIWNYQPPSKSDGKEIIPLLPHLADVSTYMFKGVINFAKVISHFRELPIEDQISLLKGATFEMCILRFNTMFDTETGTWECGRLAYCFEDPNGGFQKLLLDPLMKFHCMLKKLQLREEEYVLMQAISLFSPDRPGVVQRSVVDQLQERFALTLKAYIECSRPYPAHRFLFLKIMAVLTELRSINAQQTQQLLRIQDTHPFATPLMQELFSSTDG
Sequence of Thyroid hormone receptor beta (Homo sapiens) (P10828 whole entry, looked up): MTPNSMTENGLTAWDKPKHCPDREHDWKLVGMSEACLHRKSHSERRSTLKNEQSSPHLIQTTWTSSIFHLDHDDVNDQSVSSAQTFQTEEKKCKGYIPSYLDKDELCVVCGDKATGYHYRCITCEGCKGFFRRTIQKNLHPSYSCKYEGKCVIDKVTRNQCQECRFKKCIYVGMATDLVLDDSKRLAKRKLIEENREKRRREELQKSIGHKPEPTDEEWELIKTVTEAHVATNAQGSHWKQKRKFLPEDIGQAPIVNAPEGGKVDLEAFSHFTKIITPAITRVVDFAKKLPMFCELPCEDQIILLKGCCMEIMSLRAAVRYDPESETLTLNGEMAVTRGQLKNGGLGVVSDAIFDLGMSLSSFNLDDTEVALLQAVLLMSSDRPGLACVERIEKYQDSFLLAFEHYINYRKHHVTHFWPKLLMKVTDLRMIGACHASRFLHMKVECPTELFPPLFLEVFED
Sequence of Peroxisome proliferator-activated receptor alpha (Homo sapiens) (Q07869 whole entry, looked up): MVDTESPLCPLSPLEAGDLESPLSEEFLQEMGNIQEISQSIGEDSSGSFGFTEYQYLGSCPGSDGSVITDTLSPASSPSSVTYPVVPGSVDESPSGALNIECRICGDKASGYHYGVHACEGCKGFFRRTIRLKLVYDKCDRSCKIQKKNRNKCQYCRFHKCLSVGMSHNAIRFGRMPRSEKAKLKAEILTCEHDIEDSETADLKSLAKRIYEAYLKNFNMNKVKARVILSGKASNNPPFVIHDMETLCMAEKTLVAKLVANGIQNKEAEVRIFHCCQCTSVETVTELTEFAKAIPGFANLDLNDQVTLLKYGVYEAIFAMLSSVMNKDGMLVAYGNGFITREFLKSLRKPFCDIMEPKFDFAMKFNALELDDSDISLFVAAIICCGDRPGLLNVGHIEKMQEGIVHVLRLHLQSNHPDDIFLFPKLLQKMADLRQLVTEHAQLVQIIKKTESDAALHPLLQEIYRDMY
Sequence of Peroxisome proliferator-activated receptor gamma (Homo sapiens) (P37231 whole entry, looked up): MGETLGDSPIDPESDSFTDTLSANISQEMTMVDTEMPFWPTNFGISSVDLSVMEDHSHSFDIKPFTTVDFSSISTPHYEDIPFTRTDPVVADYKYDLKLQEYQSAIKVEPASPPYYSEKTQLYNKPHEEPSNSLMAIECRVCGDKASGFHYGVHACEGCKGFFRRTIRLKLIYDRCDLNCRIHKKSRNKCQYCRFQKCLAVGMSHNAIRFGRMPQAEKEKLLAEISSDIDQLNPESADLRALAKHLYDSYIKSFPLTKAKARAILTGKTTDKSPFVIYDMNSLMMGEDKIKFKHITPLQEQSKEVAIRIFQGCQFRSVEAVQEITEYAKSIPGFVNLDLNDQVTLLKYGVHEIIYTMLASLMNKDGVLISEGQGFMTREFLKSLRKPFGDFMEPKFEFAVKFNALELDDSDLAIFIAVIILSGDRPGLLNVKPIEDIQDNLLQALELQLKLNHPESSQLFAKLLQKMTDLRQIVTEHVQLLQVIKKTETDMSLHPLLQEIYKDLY
Sequence of Vitamin D3 receptor (Homo sapiens) (P11473 whole entry, looked up): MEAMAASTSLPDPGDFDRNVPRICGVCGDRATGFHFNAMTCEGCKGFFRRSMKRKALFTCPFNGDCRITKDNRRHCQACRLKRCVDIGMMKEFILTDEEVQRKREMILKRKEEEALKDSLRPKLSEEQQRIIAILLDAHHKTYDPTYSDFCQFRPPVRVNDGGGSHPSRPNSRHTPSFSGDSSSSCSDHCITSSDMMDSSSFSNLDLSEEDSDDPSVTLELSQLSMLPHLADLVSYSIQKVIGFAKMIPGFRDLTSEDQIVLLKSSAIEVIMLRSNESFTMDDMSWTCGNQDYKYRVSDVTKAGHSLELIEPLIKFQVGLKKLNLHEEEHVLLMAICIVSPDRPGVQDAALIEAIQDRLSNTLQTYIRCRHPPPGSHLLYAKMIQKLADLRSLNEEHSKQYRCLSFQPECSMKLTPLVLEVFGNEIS

Take `Nc1cc(Cl)nc(C(=O)O)c1Cl`: the max response in [1] was -21.2%; in assay [7] it was -11.4%; in assay [8] it was -3.66% (inactive); in assay [13], -4.32% (inactive); in assay [14], 1.25% (inactive); in [16] it was 2.09% (inactive). The outcome in [2], in assay [5] and in [17] was inactive. Moreover, the Potency result in assay [3], in assay [4], in assay [6], in assay [12] and in assay [15] was “inactive” in each case. The activation is 1.21% (inactive) in assay [9], 0.121% (inactive) in assay [10] and 1.56% (inactive) in assay [11].
As for `Cn1sccc1=O`, the max response in assay [1] was -3.21%; in assay [7] it was -13.8%; in assay [8], 7.99% (inactive); in [18] it was -2.31% (inactive); in [13], -9.28% (inactive); in assay [14], -4.03% (inactive). The result in assay [2] and in assay [5] was inactive. In addition, the Potency result in assay [4], in assay [12] and in [15] was “inactive” each time. For the same compound, the activation in assay [11] is -0.202% (inactive).
For `CCOC(=O)c1ccccc1C`, the outcome in [2] and in assay [17] was inactive. The Potency entry in assay [3], in assay [20], in assay [6], in [12] and in [15] was “inactive” each time. For the same compound, the max response in assay [19] was -8.14%; in [7], -9.25%; in [18], -0.0686% (inactive); in assay [13], 0.0878% (inactive); in assay [14], 0.0695% (inactive); in [16] it was 1% (inactive). In addition, the activation was 0.727% (inactive) in [10] and -0.718% (inactive) in assay [11].
With `O=S(=O)(O)c1cc(S(=O)(=O)O)c2c(N=Nc3ccccc3)c(O)ccc2c1`, the max response in [1] is -19.3%; in assay [19], -6.55%; in [18], -5.78% (inactive); in assay [13] it was -9.68% (inactive); in [16] it was 3.04% (inactive). Besides, the Potency entry in assay [20], in assay [6], in [12] and in assay [15] was “inactive” throughout. Further, the figures for the activation in assay [9], in [10] and in assay [11] were -0.0659% (inactive), 1.12% (inactive) and 0.18% (inactive), respectively.
For `CC(C)c1ccc(C(C)C)cc1`, the result in assay [2], in assay [5] and in [17] was inactive. Further, the Potency entry in [4], in assay [6], in assay [12] and in assay [15] was “inactive” throughout. Further, the max response in assay [19] is -15.2%; in assay [7] it was -15.9%; in assay [8], 9.54% (inactive); in [18], -2.48% (inactive); in assay [13], 2.58% (inactive); in [14], 4.22% (inactive). The max response in [16] was -0.628% (inactive). For the same compound, in [11], the activation was 0.903% (inactive).
As to `COC(=O)c1ccc(C(=O)OC)cc1`, the outcome in assay [2] and in assay [5] was inactive. The Potency result in [3], in assay [4], in [6], in [12] and in [15] was “inactive” in each case. Besides, the max response in assay [19] is -4.51%; in assay [7] it was -0.742%; in [8], -16.3% (inactive); in assay [18], -0.437% (inactive); in [13], -4.69% (inactive); in [14], -3.92% (inactive). Besides, the max response in assay [16] is 2.11% (inactive). For the same compound, the values for the activation in [9], in [10] and in assay [11] were -5.18% (inactive), -0.624% (inactive) and 2.27% (inactive), respectively.
Take `C[N+](C)(C)CC(O)CCl` (stereo not drawn): the max response in assay [1] is 1.91%; in [19], -3.49%; in assay [7] it was -3.33%; in assay [8], 4% (inactive); in assay [18], -0.685% (inactive); in assay [13], 0.797% (inactive). In addition, the max response is -11.6% (inactive) in [14] and 0.555% (inactive) in assay [16]. Also, the result in assay [2], in assay [5] and in assay [17] was inactive. The Potency entry in [3], in assay [4], in assay [20], in assay [6], in assay [12] and in assay [15] was “inactive” each time. Moreover, the values for the activation in assay [9], in assay [10] and in [11] were 0.454% (inactive), -1.69% (inactive) and 0.882% (inactive), respectively.
